Molecules are shown by their SMILES. Potency and affinity values are given separately.

This assay relates to Klebsiella pneumoniae. To be noted: Concentration 20 uM; ASSAY_TEST Inhibition of Bacterial Growth; detection method Absorption (OD600); MEDIA CAMHB; plate type 384well; NBS; CORNING #3640; time 18 hr.
In general, Inhibition refers to the relative decrease from the control value, in per cent. Higher therefore signals a response far below the control. Turning to `Cn1nc(N)c2ncc(C(Cl)(Cl)Cl)nc21`, the Inhibition is recorded as 9.07%.

In the case of `CCOC(=O)Nc1ccc2[nH]c(-c3cscn3)nc2c1`, the Inhibition came out at 4.63%.

With `O=C(O)c1ccccc1C(=O)Nc1ccccc1[N+](=O)[O-]`, the Inhibition is on record as 12.98%.

The compound `Cc1cccc(N2CCN(CC(O)COc3ccc(Cl)cc3)CC2)c1` (centres undefined) returned an Inhibition of 7.2%.

Compound `O=[N+]([O-])/C=C/c1cc2ccccc2[nH]1` gave an Inhibition of 7.79%.

`c1ccc(Sc2ncnc3ccccc23)cc1` gave an Inhibition of 8.16%.

In turn, `CCCCOc1ccc(Nc2cc(Cl)ccc2C(=O)O)cn1` registered an Inhibition of 9.69%.

For `Cn1c(=O)c2c(nc(OCCc3ccccc3)n2C)n(C)c1=O`, the Inhibition is recorded as 12.12%.

In turn, `c1ccc(NN(Cc2ccncc2)c2ccccc2)cc1` gave an Inhibition of 7.57%.

`Nc1ncnc2c1ncn2C=C=CCO` returned an Inhibition of 6.59%.

`O=C1c2ccccc2C(=O)c2c(Nc3ccc(CCO)cc3)ccc(O)c21`: the Inhibition came out at 4.66%.

`Cc1ccc(C#CC(C)(O)C(C)(C)C)cn1` (centres undefined) showed an Inhibition of 18.58%.

The compound `CCOc1cc2c(Cl)ncnc2c(OCC)c1OCC` registered an Inhibition of 0.85%.

In turn, `O=C(NC1(N2CCOCC2)CC1)c1ccc(Cl)cc1` returned an Inhibition of 3.34%.

With `CS(=O)(=O)Oc1ccc(Br)c2cccnc12`, the Inhibition came to 19.67%.

As for `Cc1nnsc1C(=O)NCc1c(F)cccc1Cl`, the Inhibition is reported as 6.44%.

With `Cc1cccc(NC2=C(C#N)C(=O)NC3(CCCC3)S2)c1`, the Inhibition came to 8.76%.

With `CCOC(=O)C(=O)C1C(=O)Nc2ccccc21` (centres undefined), the Inhibition is 15.66%.

The compound `C=CCNC(=S)NCC=C` yielded an Inhibition of 27.24%.

`C=CCOC(=O)/C=C\C(=O)NC(N)=O` yielded an Inhibition of 29.86%.

The compound `Cc1ccc(S(=O)(=O)N(C)C)cc1[N+](=O)[O-]` had an Inhibition of 1.49%.

The compound `COC(=O)C1CC(O)C(O)C(O)C1` (centres undefined) returned an Inhibition of 15.79%.

The compound `COc1c(NC=O)c2c(c([N+](=O)[O-])c1OC)C(=O)OC2` yielded an Inhibition of 24.74%.

As for `CCCSc1ncnc2[nH]ncc12`, the Inhibition stood at 27.49%.

`CCCCOC(=O)c1cccnc1`: the Inhibition was 13.5%.

Regarding `Cc1cc(NC(=O)c2ccccc2)c(Cl)cc1N`, the Inhibition was found to be 14.81%.

In turn, `c1ccc(-c2nc(-c3ccccn3)nc(-c3ccccn3)n2)nc1` returned an Inhibition of 10.56%.

In the case of `Cc1c(C(C)(C(=O)O)c2c(C)n(C)c3ccccc23)c2ccccc2n1C`, the Inhibition stood at 3.48%.

Regarding `O=C1NC(=O)C2(CCc3ccccc32)N1` (centres undefined), the Inhibition turned out to be 9.04%.

The compound `Cn1ncc2c(Nc3ccc(Br)cc3)nc(Nc3ccc(Br)cc3)nc21` registered an Inhibition of 2.31%.

For `CC(C)(C)n1nc(C2CC2)cc1NC(=O)Nc1ccc(Cl)cc1`, the Inhibition is 6.85%.

Compound `CC1(C)OC2C(CO)OC(n3cnc4c(S)ncnc43)C2O1` (centres undefined) returned an Inhibition of 6.21%.

Turning to `CC1CO/C(=C2\C(=O)OCC2C)C1` (centres undefined), the Inhibition stood at 2.95%.

`Cl.O=C(O)c1ccc(NCc2nc3ccccc3[nH]2)cc1` registered an Inhibition of 12.5%.

In turn, `CCCC1OC(c2cc3c(cc2Cl)OCO3)OCC1CC` (centres undefined) registered an Inhibition of 6.46%.

Consider `CC(C)(C)NC(=O)c1ccc(C(=O)NC(C)(C)C)cc1`, for which the Inhibition is 15.3%.

As for `Cc1nc2ccccc2nc1N1CCCC1`, the Inhibition is reported as 6.96%.

Turning to `Oc1cc(-c2nn[nH]n2)nc(O)n1`, the Inhibition is listed as 14.33%.

Turning to `CC1=C2C3OC(=O)C(C)C3CCC2(C)C=C(Cl)C1=O` (centres undefined), the Inhibition worked out at 10.19%.

The record behind these values is ChEMBL document CHEMBL4296182, “CO-ADD screening of NIH NCI Diversity Set V”.
